# PubChem BioAssay AID651813 (National Center for Advancing Translational Sciences (NCATS), 2012)
# Screen size: about 2,100 compounds; about 1,100 (52%) were called active. Roughly 27% stayed inconclusive and do not appear here. The call rests on the fitted dose curve; in most records, active means well fitted inhibition curve with a large enough effect; inconclusive means small, poorly fitted or top-dose-only effect; inactive means no such curve, though single readings can be large or run the other way. So high a share suggests a set chosen from earlier hits. The list shows a part of the results.
# Molecular target: DNA dC->dU-editing enzyme APOBEC-3G (Homo sapiens) (UniProt Q9HC16)
# Sequence (Q9HC16 whole entry, looked up): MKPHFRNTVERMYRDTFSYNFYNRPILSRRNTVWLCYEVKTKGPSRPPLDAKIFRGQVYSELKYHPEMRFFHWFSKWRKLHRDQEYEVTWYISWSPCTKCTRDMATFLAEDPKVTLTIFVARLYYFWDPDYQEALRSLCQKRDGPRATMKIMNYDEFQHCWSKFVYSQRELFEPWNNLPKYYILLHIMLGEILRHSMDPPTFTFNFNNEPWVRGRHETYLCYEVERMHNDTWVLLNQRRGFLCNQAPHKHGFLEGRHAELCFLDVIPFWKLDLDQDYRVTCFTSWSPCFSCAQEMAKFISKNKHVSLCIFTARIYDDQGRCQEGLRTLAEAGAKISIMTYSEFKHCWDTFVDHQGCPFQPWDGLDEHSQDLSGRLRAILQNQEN
# Assay: qHTS for inhibitors of Vif-A3G interactions: Cherry picks counterscreen;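 further: hits raise yellow fluorescence by blocking Vif-driven A3G-eYFP degradation; nearly all actives have a fitted effect of over 70% in size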;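 on max response: max response given as percent of control signal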
# Settings: HeLa A3G-eYFP + Vif (tagged APOBEC3G with the HIV-1 protein that degrades it), eYFP fluorescence, 24 h
# Summary of the method: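 HeLa cells stably expressing A3G-eYFP and Vif were treated for 24 h at 37 deg C with compounds at several concentrations; yellow fluorescence (Ex 488 nm, Em 500-530 nm) read by Acumen Explorer, MG132 as positive control.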
# Potency means the concentration at half of the fitted maximal effect.
SMILES,max response,Potency
CN1C2CCC1/C(=C/c1cccn1C)C(=O)/C2=C\c1cccn1C,,8.2 µM (active)
Nc1c(C(=O)N/N=C/c2ccc(F)cc2)oc2nc(-c3ccccc3)cc(-c3ccco3)c12,,6.27 µM (active)
COc1ccc(/C=N/NC(=O)c2cc3c(OC)ccc(OC)c3[nH]2)cc1O,,4.44 µM (active)
Cc1[nH]c2ccccc2c1/C=N/NC(=O)c1cc(-c2ccncc2)nc2ccccc12,,9.94 µM (active)
Brc1ccc2c(c1)C(c1cccnc1)=NNC(c1cccs1)=N2,,8.86 µM (active)
COc1cc(CCC(=O)Nc2nnc(C)s2)cc(OC)c1OC,,8.86 µM (active)
Cc1ccc(C(=O)Nc2sc(Cc3ccc4c(c3)OCO4)c(C)c2C(N)=O)cc1,,18.4 µM (active)
CC1(C(=O)NCc2ccccc2)Cc2c(-c3ccc(C(N)=O)cc3)ccnc2O1 (stereo unspecified),,6.27 µM (active)
Cc1noc(C)c1COc1ccc(C(=O)NNC(=O)c2ccccc2)cc1,,5.59 µM (active)
CCCN(CCC)c1ccc(/C=C/c2ccnc3ccccc23)cc1,,14.6 µM (active)
C=CCN1C(=O)/C(=C2/Sc3ccc(OC)cc3N2CC)SC1=S,,11.6 µM (active)
NN=C1c2ccccc2C(=O)C1C(=O)C(c1ccccc1)c1ccccc1 (stereo unspecified),,15.8 µM (active)
CCC[N+](C)(C)c1ccc(/C=C/c2ccncc2)cc1,,16.4 µM (active)
O=C(NCCC1=CCCCC1)C1CCC(CNc2nc(=S)[nH]c3ccccc23)CC1 (stereo unspecified),-2.72% (inactive),
Cc1ccc(CNC(=O)C2CC(c3cc(C(F)(F)F)cc(C(F)(F)F)c3)=NO2)o1 (stereo unspecified),,8.86 µM (active)
O=c1[nH]c(CN2CCN(c3ccccc3)CC2)nc2scc(-c3ccccc3)c12,,9.2 µM (active)
COc1cccc(/C(O)=C/c2nc3ccc(C(=O)NCCc4ccc(Cl)cc4)cc3[nH]c2=O)c1,,20.6 µM (active)
C[n+]1ccc(/C=C/c2c[nH]c3ccc(F)cc23)cc1,,5.8 µM (active)
CNC(=S)N/N=C/c1ccc(N2CCOCC2)s1,10.6% (inactive),
Cc1ccc(NC(=O)C2CCN(S(=O)(=O)c3ccc(Cl)c(C(F)(F)F)c3)CC2)nc1,8.66% (inactive),
O=C(N/N=C/c1c[nH]c2ccccc12)C1COc2ccccc2O1 (stereo unspecified),,14 µM (active)
CCN(CC)c1ccc(/C=C/c2ccncc2)cc1,,4.61 µM (active)
COc1ccc(CCNC(=O)CC2(CC3=NS(=O)(=O)c4ccccc4N3)CCCC2)cc1OC,-1.6% (inactive),

SMILES,max response,Potency
CCOc1ccc(C(=O)C(CCC(CN(C)C)C(=O)c2ccc(OCC)cc2)CN(C)C)cc1 (stereo unspecified),-24.5% (inactive),
CC(=O)n1cc(/C=N/NC(=O)c2sc(C)nc2C)c2ccccc21,,17.7 µM (active)
COc1ccc(NC(=O)C2(C)Cc3c(-c4cccc(C(N)=O)c4)ccnc3O2)cn1 (stereo unspecified),,7.9 µM (active)
CCN(CC)c1ccc2cc(-c3nc(-c4ccccc4)no3)c(=O)oc2c1,,2.06 µM (active)
CCCOc1ccc2cc(C(=O)NCc3ccccc3)c(=O)oc2c1,-5.24% (inactive),
COC(=O)c1sc2cc([N+](=O)[O-])cc(SCC(C)C)c2c1N,,8.2 µM (active)
CCOC(=O)N1C/C(=C\c2ccccc2)C(=O)/C(=C/c2ccccc2)C1,,8.86 µM (active)
COc1ccc(-n2nnnc2-c2cccc(OC)c2)cc1,,1.98 µM (active)
COc1ccc(C2=NOC(C(=O)NCc3ccc(F)cc3)C2)cc1 (stereo unspecified),-20.8% (inactive),
COc1ccc(C2=CC(c3ccc(N(C)C)cc3)n3nnnc3N2)cc1 (stereo unspecified),,23.1 µM (active)
Cn1c(=O)c2cc(NC(=O)NCc3ccc(F)cc3)ccc2n1C/C=C/c1ccccc1,,5.59 µM (active)
Cc1cccc(NC(=O)/C=C/c2ccc([N+](=O)[O-])s2)c1,,14.6 µM (active)
Nc1nn(-c2ccccc2)c(N)c1N=Nc1ccccc1,,8.86 µM (active)
CCCN1CCc2c(sc(NC(=O)c3ccc(S(=O)(=O)N4CCN(C(=O)OCC)CC4)cc3)c2C(N)=O)C1,,23.1 µM (active)
N#C/C(=C\c1ccc(C(=O)O)cc1)c1nc2sc3c(c2c(=O)[nH]1)CCCC3,-29.5% (inactive),
CCN(CC)c1ccc(/C=N/NC(=O)c2ccco2)cc1,,8.86 µM (active)
Cc1cc(C)c(C(=O)N(CCN(C)C)CC2CCCN(Cc3ccccc3F)C2)o1 (stereo unspecified),0.428% (inactive),
COc1cccc(-c2ccc3c(N)c(C(=O)c4ccc(Cl)cc4)sc3n2)c1,,20.6 µM (active)
CCOC(=O)CSc1nc2c(c(=O)[nH]1)C(C)(CC)Cc1ccccc1-2 (stereo unspecified),,8.2 µM (active)
CCCCCCc1cc2cc(-c3nnc(-c4ccccc4OC)o3)c(=O)oc2cc1O,,7.04 µM (active)
O=C1/C(=C/c2ccc(O)cc2)SC(=S)N1Cc1cccnc1,-0.458% (inactive),
Nc1c(C(=O)c2ccccc2)sc2nsc(SCCN3CCOCC3)c12,,4.61 µM (active)
CN(C)c1ccc(/C=C/c2nccc3ccccc23)cc1,,13 µM (active)

SMILES,max response,Potency
Cc1ccc(C2=NN(S(=O)(=O)c3ccccc3)C(c3ccccc3O)C2)cc1 (stereo unspecified),,13 µM (active)
COCCNC(=S)N/N=C(\C)c1ccccc1O,6.88% (inactive),
Cc1ccc(-n2nc3c(SCCN4CCOCC4)nnc(C)c3c2C)cc1,-27.8% (inactive),
CN(C)c1ccc(/C=C2\SC(N3CCCCC3)=NC2=O)cc1,,20.6 µM (active)
CCOc1cc(C)nc(NCc2ccccc2)n1,-21.7% (inactive),
CCOC(=O)/C=c1\s/c(=C\c2c(OC)ccc3ccccc23)c(=O)n1CC(=O)NCC1CCCO1 (stereo unspecified),,14.6 µM (active)
CCSC1=N/C(=C\C=C2/Oc3ccccc3N2CC)C(=O)S1,,8.2 µM (active)
CCOC(=O)c1csc(NC(=O)c2cc(-c3ccccn3)nc3ccccc23)n1,-7.52% (inactive),
C=CCNc1nc2cc(-c3cccc(Cl)c3)sc2c(=O)n1C,,14 µM (active)
N#Cc1c(C(F)(F)F)cc(-c2cccs2)nc1SCC(=O)Nc1cccc(Cl)c1,-23.7% (inactive),
CC(C)N1CCc2c(sc(NC(=O)c3cc4cc([N+](=O)[O-])ccc4s3)c2C(N)=O)C1,,23.1 µM (active)
COc1cccc(C2=CC(c3ccccc3)n3nnnc3N2)c1 (stereo unspecified),,8.86 µM (active)
O=C(CN1c2cccc3cccc(c23)S1(=O)=O)Nc1ccc(S(=O)(=O)N2CCOCC2)cc1,-29.7% (inactive),
CCOC(=O)Nc1cc2c(c(N)n1)N=C(c1ccccc1)CN2,,0.058 µM (active)
COc1ccccc1N=C(C)C1=C(O)CC(c2ccccc2)CC1=O (stereo unspecified),,0.559 µM (active)
CCOc1cccc(-n2nnnc2-c2ccc(OC)cc2)c1,,4.98 µM (active)
c1ccc2[nH]c(NN=C3CCCCCC3)nc2c1,0.674% (inactive),
CC(C)(C)OC(=O)NCc1ccc(NC(=O)c2nc[nH]c2C(=O)NCCCNC(=O)c2[nH]cnc2C(=O)Nc2ccc(CNC(=O)OC(C)(C)C)cc2)cc1,4.7% (inactive),
COc1ccc(NC(=O)C2Cc3c(-c4cccc(NC(C)=O)c4)ccnc3O2)cn1 (stereo unspecified),,14 µM (active)
Cc1sc2ncn(CC(=O)NCc3ccccc3)c(=O)c2c1C,-26.2% (inactive),
CC#Cc1cc2c(cc1O)CCC1C2CCC2(C)C(O)CCC12 (stereo unspecified),,4.44 µM (active)
COc1cc(OC)c(/C=C/c2ccc3ccccc3[n+]2C)c(OC)c1,,20.6 µM (active)
Cc1cc(/C=C2\SC(=S)N(C)C2=O)c(C)n1-c1ccc(O)cc1,,20.6 µM (active)

SMILES,max response,Potency
CCOC(=O)c1cnc(-n2nc(C)cc2C)nc1NNc1nc(-c2ccccc2)cc(-c2ccccc2)n1,18.7% (inactive),
CN(C)c1ccc(/C=C2\C(=N)N3N=C(CC(=O)N4CCCCC4)SC3=NC2=O)cc1,,4.61 µM (active)
COc1ccccc1C1=NOC(COc2ccc3c(C)cc(=O)oc3c2)C1 (stereo unspecified),,0.559 µM (active)
CSc1ccc(C2NC(=O)c3ccccc3N2)cc1 (stereo unspecified),,11.2 µM (active)
Cc1ccc(CNC(=O)Cc2ccc(-n3cccc3)cc2)cc1,,1.98 µM (active)
CN(/N=C/c1ccc(N(C)C)cc1)C1=NS(=O)(=O)c2ccccc21,,5.59 µM (active)
COc1ccc(COc2cc(-c3cccc(OC)c3)nc3ccc(NC(=O)c4ccc(OC)cc4)cc23)cc1,,3.53 µM (active)
COC(=O)C1=COC(C)C2CN3CCc4c([nH]c5cc(OC)c(OC)cc45)C3CC12 (stereo unspecified),-25.2% (inactive),
O=C(N/N=C/c1ccc2c(c1)OCO2)c1cc(-c2ccco2)nc2ccccc12,,9.94 µM (active)
O=C(NN=Cc1c(O)ccc2ccccc12)c1ccc2c(c1)OCO2,1.53% (inactive),
C=C(C(=O)c1ccccc1)C(C)C(=C)C(=O)c1ccccc1,,8.86 µM (active)
S=C(NN=Cc1ccccn1)Nc1ccccn1,20.1% (inactive),
CCOc1ccc(C2CC(c3c(O)c4ccccc4oc3=O)=NN2c2ccccc2)cc1OC (stereo unspecified),,5.17 µM (active)
COc1ccccc1/C=N/NC(=S)Nc1cccnc1,-12.2% (inactive),
COc1cc(/C=C2/SC(=S)N(Cc3ccccc3)C2=O)cc(OC)c1O,,12.5 µM (active)
O=C(Nc1ccc([N+](=O)[O-])cc1)C(Cc1ccccc1)N1C(=O)c2cccc3cccc(c23)C1=O (stereo unspecified),,8.86 µM (active)
COc1cc(C=C2C(=O)c3ccccc3C2=O)cc(OC)c1OC,-6.19% (inactive),
C=C(C(=O)c1ccccc1)C(NC(C)(C)C)c1ccccc1 (stereo unspecified),,14 µM (active)
COc1cc(C(=O)Nc2ccc3c(c2)ncn3C)cc(OC)c1OC,,7.04 µM (active)
Cc1cc2c(cc(C(=O)OCC(=O)NCc3cccs3)n2C(C)C)o1,,6.27 µM (active)
Nc1[nH]c2cc([N+](=O)[O-])ccc2c1-c1ccccn1,,4.61 µM (active)
COc1ccc2c(n1)Sc1nc3ccccc3nc1N2,,3.26 µM (active)
